The source made the active and inactive calls. Rule for the calls: active = hit-call score of the fitted dose curve at least 0.9, where 1 is the maximum; inactive = score below 0.9.
Columns and labels:
[1] = ATG_CRE_CIS: Attagene CIS-FACTORIAL HepG2 Assay for human cAMP Responsive Element (CRE) binding protein 3 (AID 2282926); details: HepG2 CRE cis-reporter, Attagene multiplexed mRNA; actives raise or lower the signal
Outline: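 Assay format: transient reporter transfection of HepG2, 24 h treatment, total RNA isolation with DNase I step. Reporter abundance read by fluorescence after PCR and capillary separation; DMSO-normalised gain or loss fitting.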

[2] = target: CCAAT/enhancer-binding protein beta (Homo sapiens) (UniProt P17676); experiment: ATG_C_EBP_CIS: Attagene CIS-FACTORIAL HepG2 Assay for human CCAAT/Enhancer Binding Protein (C/EBP) beta (AID 2282927); details: HepG2 Attagene cis-factorial transcription factor reporter; actives raise or lower the signal
Sequence of CCAAT/enhancer-binding protein beta (Homo sapiens) (P17676 whole entry, looked up): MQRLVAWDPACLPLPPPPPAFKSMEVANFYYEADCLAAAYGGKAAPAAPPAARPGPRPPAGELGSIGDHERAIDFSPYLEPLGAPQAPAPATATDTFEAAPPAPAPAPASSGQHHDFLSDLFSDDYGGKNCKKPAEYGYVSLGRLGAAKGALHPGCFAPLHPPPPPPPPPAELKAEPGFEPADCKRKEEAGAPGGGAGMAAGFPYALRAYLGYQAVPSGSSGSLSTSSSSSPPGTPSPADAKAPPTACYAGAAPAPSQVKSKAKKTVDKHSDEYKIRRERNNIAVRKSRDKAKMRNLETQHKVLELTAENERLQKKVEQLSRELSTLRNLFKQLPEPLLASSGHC
Outline: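 Transiently transfected HepG2 (MRTU library, endogenous TF-driven promoters); 24 h dosing; total RNA → oligo(dT) RT → PCR → 6-FAM primer extension → HpaI digest → CE; fit bidirectionally vs DMSO.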

[3] = ATG_CMV_CIS: Attagene CIS-FACTORIAL HepG2 Assay for human CMV (Internal Marker) (AID 2282928); details: HepG2 CMV promoter reporter, transcription factor profiling; actives raise or lower the signal;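 note: endpoint acts as a background internal control marker rather than a target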
Outline: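 Readout: fluorescent reporter cDNA fragments separated by capillary electrophoresis after RT-PCR and HpaI cut. Cells: HepG2 carrying transfected cis-promoter reporter constructs, dosed 24 h. Endpoint serves as background internal-marker control, fit bidirectionally versus DMSO.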

[4] = ATG_DR4_LXR_CIS: Attagene CIS-FACTORIAL HepG2 Assay for human Liver X Receptor (LXR), DR4 submotif (AID 2282929); details: HepG2 Attagene DR4 cis-reporter, mRNA transcription; actives raise or lower the signal
Outline: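 DR4 cis-reporter in HepG2, 24 h exposure. Detection: RT-PCR, 6-FAM labelling, CE fragment analysis. Endpoint fitted bidirectionally, DMSO = baseline.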

[5] = target: Aryl hydrocarbon receptor (Homo sapiens) (UniProt P35869); experiment: ATG_Ahr_CIS: Attagene CIS-FACTORIAL HepG2 Assay for human Aryl Hydrocarbon Receptor (Ahr) (AID 2282930); details: HepG2 AhR cis-factorial reporter transcription; actives raise or lower the signal
Sequence of Aryl hydrocarbon receptor (Homo sapiens) (P35869 whole entry, looked up): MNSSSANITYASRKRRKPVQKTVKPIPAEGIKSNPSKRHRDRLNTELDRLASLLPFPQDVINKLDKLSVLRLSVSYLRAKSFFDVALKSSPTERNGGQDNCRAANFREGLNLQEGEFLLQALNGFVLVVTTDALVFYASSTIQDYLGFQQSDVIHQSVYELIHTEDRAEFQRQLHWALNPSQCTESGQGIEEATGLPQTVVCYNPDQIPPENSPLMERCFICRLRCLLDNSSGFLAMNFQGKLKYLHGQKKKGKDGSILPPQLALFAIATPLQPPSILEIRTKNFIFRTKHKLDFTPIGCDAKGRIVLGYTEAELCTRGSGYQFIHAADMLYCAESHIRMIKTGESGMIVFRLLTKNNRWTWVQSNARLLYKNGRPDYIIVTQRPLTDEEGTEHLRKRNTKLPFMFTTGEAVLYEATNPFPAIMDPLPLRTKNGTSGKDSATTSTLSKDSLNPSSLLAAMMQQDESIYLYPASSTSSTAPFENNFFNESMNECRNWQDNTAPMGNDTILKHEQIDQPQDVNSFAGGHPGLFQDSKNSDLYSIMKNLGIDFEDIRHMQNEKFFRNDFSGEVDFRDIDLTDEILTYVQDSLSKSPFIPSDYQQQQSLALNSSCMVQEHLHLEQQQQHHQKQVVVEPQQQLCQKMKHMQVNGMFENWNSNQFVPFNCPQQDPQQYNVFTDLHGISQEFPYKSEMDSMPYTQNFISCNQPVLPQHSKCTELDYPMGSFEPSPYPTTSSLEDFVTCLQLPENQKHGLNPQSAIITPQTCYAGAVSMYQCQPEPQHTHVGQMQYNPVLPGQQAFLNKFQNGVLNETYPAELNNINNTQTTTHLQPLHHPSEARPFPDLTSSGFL
Outline: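 Read-out: reporter mRNA quantified by RT-PCR with fluorescent primer extension and capillary electrophoresis. Human HepG2 liver cells carried transfected cis-promoter reporter units and were exposed to chemical for 24 h; gain or loss fitted relative to DMSO.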

[6] = ATG_AP_2_CIS: Attagene CIS-FACTORIAL HepG2 Assay for human Activator Protein 2 (AP-2) (AID 2282932); details: HepG2 AP-2 cis-reporter, Attagene transcription factor profiling; actives raise or lower the signal
Outline: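 Read-out: fluorescent reporter mRNA via RT-PCR and capillary electrophoresis, 24 h post-dose in transiently transfected HepG2. Endogenous factors drive cis-promoter reporters; gain or loss of signal fitted bidirectionally against DMSO.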

[7] = ATG_BRE_CIS: Attagene CIS-FACTORIAL HepG2 Assay for human Bone Morphogenetic Protein (BMP) Response Element (BRE) (AID 2282933); details: HepG2 BMP response element reporter, Attagene transcription factor profiling; actives raise or lower the signal
Outline: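 Read-out: reporter mRNA induction quantified by RT-PCR and capillary electrophoresis after 24 h chemical exposure of transfected HepG2 cells. Endogenous factor activity on the BMP response element; gain or loss fitted against DMSO baseline.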

[8] = target: Retinoic acid receptor alpha (Homo sapiens) (UniProt P10276); experiment: ATG_DR5_RAR_CIS: Attagene CIS-FACTORIAL HepG2 Assay for human Retinoic Acid Receptor Alpha (RARE), DR5 submotif (AID 2282934); details: HepG2 Attagene cis-factorial RARE DR5 reporter, mRNA; actives raise or lower the signal;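 for AC50: reporter responds to endogenous RAR alpha beta and gamma in HepG2 not RARA alone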
Sequence of Retinoic acid receptor alpha (Homo sapiens) (P10276 whole entry, looked up): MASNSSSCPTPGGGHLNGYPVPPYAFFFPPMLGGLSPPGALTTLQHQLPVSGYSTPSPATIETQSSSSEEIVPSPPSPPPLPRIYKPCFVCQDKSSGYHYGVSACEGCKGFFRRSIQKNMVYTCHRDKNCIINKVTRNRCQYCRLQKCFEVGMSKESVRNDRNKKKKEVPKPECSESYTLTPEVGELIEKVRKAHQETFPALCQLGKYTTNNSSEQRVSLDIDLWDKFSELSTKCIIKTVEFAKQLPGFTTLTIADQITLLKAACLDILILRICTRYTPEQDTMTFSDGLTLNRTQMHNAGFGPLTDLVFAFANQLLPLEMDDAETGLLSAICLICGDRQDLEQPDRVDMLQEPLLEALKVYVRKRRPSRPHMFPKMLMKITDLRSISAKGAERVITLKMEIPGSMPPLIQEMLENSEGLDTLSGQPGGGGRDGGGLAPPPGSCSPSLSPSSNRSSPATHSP
Outline: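 Read-out: DR5-driven reporter transcript measured by RT-PCR, 6-FAM primer extension, HpaI digest and capillary electrophoresis. Human HepG2 liver cells carry transiently transfected cis-element reporter constructs; dosing lasts 24 h. Gain or loss of signal fitted against DMSO baseline.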

[9] = target: Transcription factor E2F1 (Homo sapiens) (UniProt Q01094); experiment: ATG_E2F_CIS: Attagene CIS-FACTORIAL HepG2 Assay for human E2F Transcription Factor 1 (AID 2282935); details: HepG2 Attagene cis-reporter, E2F reporter RNA transcripts; actives raise or lower the signal
Sequence of Transcription factor E2F1 (Homo sapiens) (Q01094 whole entry, looked up): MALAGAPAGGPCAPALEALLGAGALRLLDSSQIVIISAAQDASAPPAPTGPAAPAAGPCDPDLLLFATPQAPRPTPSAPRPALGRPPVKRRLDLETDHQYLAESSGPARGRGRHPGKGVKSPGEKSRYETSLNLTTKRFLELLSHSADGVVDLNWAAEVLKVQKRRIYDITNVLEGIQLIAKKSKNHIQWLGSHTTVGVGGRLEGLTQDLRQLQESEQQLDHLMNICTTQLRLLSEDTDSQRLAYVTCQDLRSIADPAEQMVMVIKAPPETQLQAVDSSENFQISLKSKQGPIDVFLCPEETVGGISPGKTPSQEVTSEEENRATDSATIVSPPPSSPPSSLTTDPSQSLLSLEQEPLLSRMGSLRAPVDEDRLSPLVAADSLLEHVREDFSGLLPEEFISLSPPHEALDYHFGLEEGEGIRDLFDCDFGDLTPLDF
Outline: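 Transient MRTU transfection of HepG2; 24 h compound exposure; RNA → oligo(dT) RT → PCR → FAM label → HpaI cut → CE fluorescence. Gain/loss of signal fit against DMSO.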

[10] = ATG_E_Box_CIS: Attagene CIS-FACTORIAL HepG2 Assay for human Enhancer Box (E-box) (AID 2282936); details: HepG2 E-box cis-reporter transcription, actives raise or lower the signal
Outline: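 Transiently transfected HepG2, endogenous TF-driven reporters, 24 h dosing. Readout: RT-PCR plus capillary electrophoresis of fluorescent reporter fragments. Gain or loss of signal fitted bidirectionally against DMSO baseline.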

[11] = ATG_M_61_CIS: Attagene CIS-FACTORIAL HepG2 Assay for M61 Transcription Factor (Internal Marker) (AID 2282937); details: HepG2 Attagene CIS-FACTORIAL M61 internal marker reporter; actives raise or lower the signal
Outline: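 Background-control endpoint: HepG2 cells with cis-regulated reporter constructs, 24 h exposure, reporter mRNA detected via fluorescent primer extension and capillary electrophoresis; values from bidirectional fitting with DMSO baseline.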

[12] = ATG_EGR_CIS: Attagene CIS-FACTORIAL HepG2 Assay for human Early Growth Response 1 (EGR1) (AID 2282938); details: HepG2 Attagene CIS-FACTORIAL EGR reporter mRNA; actives raise or lower the signal
Outline: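 Endpoint derived by bidirectional fitting versus DMSO vehicle. Method: cis-promoter reporter units transfected into HepG2, 24 h dosing, RNA isolation, RT-PCR with 6-FAM primer extension and HpaI digestion, then capillary electrophoresis fluorescence detection.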

[13] = ATG_M_19_CIS: Attagene CIS-FACTORIAL HepG2 Assay for M19 Transcription Factor (Internal Marker) (AID 2282939); details: HepG2 Attagene CIS-FACTORIAL M19 internal marker reporter; actives raise or lower the signal
Outline: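 Readout: fluorescent reporter-transcript fragments by capillary electrophoresis after RT-PCR. Human HepG2 liver cells carried transfected MRTU constructs reporting endogenous transcription-factor activity; exposure 24 h. Gain or loss of signal fitted relative to DMSO.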

[14] = ATG_ERE_CIS: Attagene CIS-FACTORIAL HepG2 Assay for Estrogen Response Element (ERE) (AID 2282940); details: HepG2 ERE cis-reporter, Attagene RNA transcript; actives raise or lower the signal
Outline: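 Readout: reporter mRNA induction by RT-PCR, FAM-labelled primer extension, HpaI digestion and capillary electrophoresis, 24 h after dosing transfected HepG2 cells. Endogenous transcription factors act on cis-element-regulated reporters. Gain or loss fitted against DMSO.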

[15] = target: Hepatocyte nuclear factor 3-beta (Homo sapiens) (UniProt Q9Y261); experiment: ATG_FoxA2_CIS: Attagene CIS-FACTORIAL HepG2 Assay for human Forkhead box A2 (FOXA2) (AID 2282942); details: HepG2 cis-reporter transcription factor activity, 24 h; actives raise or lower the signal
Sequence of Hepatocyte nuclear factor 3-beta (Homo sapiens) (Q9Y261 whole entry, looked up): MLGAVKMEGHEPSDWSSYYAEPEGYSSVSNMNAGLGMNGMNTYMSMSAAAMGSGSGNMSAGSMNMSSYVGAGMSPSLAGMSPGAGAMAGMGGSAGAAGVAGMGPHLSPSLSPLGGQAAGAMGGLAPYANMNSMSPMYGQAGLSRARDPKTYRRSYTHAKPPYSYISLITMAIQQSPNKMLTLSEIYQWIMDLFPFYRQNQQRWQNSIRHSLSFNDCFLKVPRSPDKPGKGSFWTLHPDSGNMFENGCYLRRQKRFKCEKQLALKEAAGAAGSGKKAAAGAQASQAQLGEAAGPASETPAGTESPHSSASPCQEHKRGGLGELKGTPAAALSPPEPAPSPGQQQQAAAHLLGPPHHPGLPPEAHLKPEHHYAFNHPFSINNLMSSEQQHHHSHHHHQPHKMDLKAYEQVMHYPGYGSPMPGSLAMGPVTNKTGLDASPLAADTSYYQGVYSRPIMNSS
Outline: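 Measured: reporter mRNA induction or loss in HepG2 transiently carrying multiple cis-regulated reporter units, 24 h after dosing. Quantified by RT-PCR plus capillary electrophoresis, normalised to DMSO.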

[16] = ATG_FoxO_CIS: Attagene CIS-FACTORIAL HepG2 Assay for human Forkhead box O (FoxO) (AID 2282943); details: HepG2 Attagene cis-reporter, FoxO element, mRNA; actives raise or lower the signal
Outline: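 Read-out: fluorescence of 6-FAM-labelled reporter cDNA fragments resolved by capillary electrophoresis. Transiently transfected HepG2 cells were dosed for 24 h; activity fitted in both directions relative to DMSO controls.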

[17] = ATG_GATA_CIS: Attagene CIS-FACTORIAL HepG2 Assay for human GATA Binding Protein (AID 2282944); details: HepG2 GATA cis-element reporter, Attagene multiplex mRNA; actives raise or lower the signal
Outline: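 Read-out: fluorescent reporter mRNA fragments resolved by capillary electrophoresis after RT-PCR. Human liver HepG2 cells carried transiently transfected cis-regulated reporter constructs; chemicals incubated 24 h; gain or loss of signal fitted relative to DMSO.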

[18] = ATG_GLI_CIS: Attagene CIS-FACTORIAL HepG2 Assay for human Zinc Finger Protein GLI1 (AID 2282945); details: HepG2, Attagene cis-factorial reporter mRNA, GLI element; actives raise or lower the signal
Outline: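 Transiently transfected HepG2 cells report endogenous transcription factor activity via cis-element-driven reporter units. After 24 h compound exposure, reporter mRNA was measured by RT-PCR with capillary electrophoresis; bidirectional fitting against DMSO baseline.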

[19] = ATG_Ets_CIS: Attagene CIS-FACTORIAL HepG2 Assay for human Erythroblast Transformation Specific (ETS) (AID 2282941); details: HepG2 ETS cis-reporter transcription, actives raise or lower the signal
Outline: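 RT-PCR/capillary electrophoresis fluorescence read-out of reporter mRNA; HepG2 transient multi-reporter transfection; 24 h compound exposure; gain or loss of signal fitted bidirectionally relative to DMSO.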

[20] = ATG_AP_1_CIS: Attagene CIS-FACTORIAL HepG2 Assay for human Activator Protein 1 (AP-1) (AID 2282931); details: HepG2 Attagene cis-factorial AP-1 reporter mRNA; actives raise or lower the signal
Outline: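 Cis-regulated reporter units transiently expressed in HepG2 report endogenous transcription-factor activity. Signal: reporter mRNA at 24 h, via RT-PCR and fluorescent capillary electrophoresis. Endpoint derived by bidirectional fitting, DMSO as negative control.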

Measured: AC50

CCCCCc1ccc(Cl)cc1
active: [3] 66.4 µM | [8] 84.1 µM | [9] 61.5 µM
inactive: [1] | [2] | [4] | [5] | [6] | [7] | [10] | [11] | [12] | [13] | [14] | [15] | [16] | [17] | [18]

CCO[Si](CCCN=C=O)(OCC)OCC
inactive: [1] | [2] | [3] | [4] | [5] | [6] | [7] | [9] | [10] | [11] | [12] | [13] | [14] | [19] | [15] | [16] | [17] | [18]

CCCCCCC(O)CO (stereo not drawn)
inactive: [1] | [2] | [3] | [4] | [5] | [6] | [7] | [8] | [9] | [12] | [13] | [14] | [19] | [15] | [16] | [17] | [18]

O=S(=O)(O)CC(O)CCl (stereo not drawn)
inactive: [1] | [2] | [3] | [4] | [5] | [20] | [7] | [8] | [9] | [10] | [13] | [14] | [19] | [15] | [16] | [17] | [18]

Nc1ncn([C@@H]2O[C@H](CO)[C@@H](O)[C@H]2O)c(=O)n1
active: [1] 9.4 µM | [2] 15.4 µM | [10] 27.5 µM | [19] 39.5 µM
inactive: [3] | [4] | [5] | [6] | [7] | [8] | [9] | [11] | [12] | [13] | [14] | [15] | [16] | [17] | [18]

C=C(C)[C@@H]1CCC2=CCC[C@@H](C)[C@]2(C)C1
inactive: [1] | [2] | [4] | [5] | [6] | [7] | [8] | [9] | [10] | [11] | [13] | [19] | [15] | [16] | [17] | [18]
active: [3] 67 µM | [14] 57.2 µM

C=CC(C)(C)C
inactive: [1] | [2] | [3] | [4] | [5] | [20] | [7] | [8] | [9] | [11] | [12] | [13] | [14] | [19] | [15] | [16] | [17] | [18]

C=CC(=O)OCCOC1C2CCC1C1CC=CC12 (stereo not drawn)
inactive: [1] | [2] | [3] | [4] | [5] | [6] | [7] | [8] | [9] | [10] | [11] | [12] | [13] | [14] | [19] | [15] | [16] | [17]

— PubChem BioAssay (EPA / NIEHS)
